Measurements published in publication PMC6792352, “Limited Chemical Structural Diversity Found to Modulate Thyroid Hormone Receptor in the Tox21 Chemical Library” (Environmental Health Perspectives, 2019).
Where a name gives a salt, the structure may show the parent alone.

test system: thyroid hormone receptor (endogenous TRα and TRβ); parameters: species or system GH3-TRE-Luc (rat pituitary); GH3-TRE-Luc luciferase reporter, antagonist mode against 1 nM T3, loss of signal, qHTS; conditions: read-out: Average AC50 (uM) GH3-TRE-Antag, antagonist mode, 1 nM T3, no GH3 cytotoxicity hit

Row | SMILES | AC50
1 | COC(=O)Nc1nc2ccc([S+]([O-])c3ccccc3)cc2[nH]1 (stereo not shown) [Oxfendazole] | 12.2 µM
2 | Cc1occc1SSc1ccoc1C [Bis(2-methyl-3-furyl)disulfide] | 65.9 µM
3 | CCC(=O)Oc1ccc(/C(CC)=C(\CC)c2ccc(OC(=O)CC)cc2)cc1 [Diethylstilbestrol dipropionate] | 56.1 µM
4 | CON(C)C(=O)Nc1ccc(Cl)c(Cl)c1 [Linuron] | 61.4 µM
5 | CCCCNc1ccc(C(=O)OCCN(CC)CC)cc1 [Depolipon] | 21 µM
6 | COc1ccc(-n2nc(C(F)F)cc2-c2ccc([S+](C)[O-])cc2)cc1 (stereo not shown) [Difpas-pyrazole] | 70.2 µM
7 | CCn1c2ccccc2c2cc(N)ccc21 [3-Amino-9-ethylcarbazole hydrochloride] | 46.6 µM
8 | CCN(CC)CCOc1ccc2c(c1)C(=O)c1cc(OCCN(CC)CC)ccc1-2 [Tilorone] | 17.6 µM
9 | O=C(c1ccc(F)cc1)C1CCN(CCn2c(=S)[nH]c3ccccc3c2=O)CC1 [Altanserin hydrochloride] | 46.6 µM
10 | O=Cc1ccc(Cl)c([N+](=O)[O-])c1 [4-Chloro-3-nitrobenzaldehyde] | 68.3 µM
11 | CCCN(CCC)S(=O)(=O)c1ccc(C(=O)O)cc1 [Probenecid] | 4.15 µM
12 | CC(CN1CC(=O)NC(=O)C1)N1CC(=O)NC(=O)C1 (stereo not shown) [ICRF-159] | 33.9 µM
13 | CC(C)[C@H](C(=O)O[C@H](C#N)c1cccc(Oc2ccccc2)c1)c1ccc(Cl)cc1 [Esfenvalerate] | 48 µM
14 | CCCCCCOc1ccc(N)cc1 [4-Hexyloxyaniline] | 59.8 µM
15 | Cc1ccc2nc(-c3ccc(N)cc3)sc2c1S(=O)(=O)O | 45.2 µM
16 | C[C@]12CC[C@@H]3c4ccc(O)cc4CC[C@H]3[C@@H]1C[C@@H](O)[C@@H]2O [Estriol] | > 50 µM
17 | Nc1c(Br)cc(Br)cc1CN[C@H]1CC[C@H](O)CC1 [Ambroxolhydrochloride] | 24.9 µM
18 | O=C(/C=C/c1ccccc1)OCc1ccccc1 [Benzyl cinnamate] | > 50 µM
19 | CO[C@@H]1[C@H](OC(=O)/C=C/C=C/C=C/C=C/C(=O)O)CC[C@]2(CO2)[C@H]1[C@@]1(C)O[C@@H]1CC=C(C)C [Fumagillin] | 0.0177 µM

Row | SMILES | AC50
20 | C=CCc1ccccc1OCC(O)CNC(C)C (stereo not shown) [Alprenolol] | 27.2 µM
21 | CC1(C)[C@H](/C=C(\Cl)C(F)(F)F)[C@@H]1C(=O)O[C@@H](C#N)c1cccc(Oc2ccccc2)c1 [?-Cyhalothrin] | 33.9 µM
22 | CCOC(=O)C1=NN(c2ccccc2)C(=O)C1 [Ethyl 5-oxo-1-phenyl-4,5-dihydro-1H-pyrazole-3-carboxylate] | 47.8 µM
23 | O=C(/C=C/C=C/c1ccc2c(c1)OCO2)N1CCCCC1 [Piperine] | 73.5 µM
24 | Clc1ccc(CCC(Cn2ccnc2)Sc2c(Cl)cccc2Cl)cc1 (stereo not shown) [Butoconazole nitrate] | 17.9 µM
25 | CCCCC(CC)COC(=O)c1ccccc1C(=O)O (stereo not shown) [MEHP] | 70.2 µM
26 | COC(=O)[C@H]1[C@H]2C[C@@H]3c4[nH]c5cc(OC)ccc5c4CCN3C[C@H]2C[C@@H](OC(=O)/C=C/c2cc(OC)c(OC)c(OC)c2)[C@@H]1OC [Rescinnamine] | 21 µM
27 | Cc1nc2ccccc2n1Cc1ccc(Cl)cc1 [Chlormidazole] | 5.9 µM
28 | Cc1c(OCC(F)(F)F)ccnc1C[S+]([O-])c1nc2ccccc2[nH]1 (stereo not shown) [Lansoprazole] | > 50 µM
29 | Cc1c(Nc2ncccc2C(=O)O)cccc1C(F)(F)F [Flunixin meglumine] | 2.85 µM
30 | Cc1ccc(/C(=C\CN2CCCC2)c2ccccn2)cc1 [Triprolidine] | 21.5 µM
31 | CSc1ccc(/C=C2/C(C)=C(CC(=O)O)c3cc(F)ccc32)cc1 [Sulindac sulfide] | 24 µM
32 | CCCCOC(=O)CC(CC(=O)OCCCC)(OC(C)=O)C(=O)OCCCC [Acetyl tributyl citrate] | 35.1 µM
33 | CC(C)(C)c1ccccc1O [2-tert-Butylphenol] | 84.6 µM
34 | CCC(=O)O[C@]1(C(=O)CCl)[C@@H](C)C[C@H]2[C@@H]3C[C@H](F)C4=CC(=O)C=C[C@]4(C)[C@@]3(F)[C@@H](O)C[C@@]21C [Halobetasol propionate] | 42.4 µM
35 | O=C1CCN(c2ccccc2)N1 [3-Pyrazolidinone,1-phenyl-] | > 90 µM
36 | CCOC(=O)Cn1cccc1-c1nc(-c2ccc(OC)cc2)c(-c2ccc(OC)cc2)s1 [Pamicogrel] | 14.5 µM
37 | COc1ccc(/C=C/C(=O)Nc2ccccc2C(=O)O)cc1OC [Tranilast] | 12.3 µM
